Measurements published in PubChem BioAssay (NCI).
This is part of a sample that, as a whole, favours compounds with a hit. Of some 83,000 tested, about 20% had one in any assay.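 Step 1: grow cells in 96-well plates. Step 2: add test compound at a single concentration. Step 3: incubate 48 h. Step 4: record percent growth.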 A number with no mark means an inactive call. Active and inactive are the calls of the source. The calls were made as follows: active = growth percent below 10; inactive = the rest.

Assays:
Experiment in all cases: NCI-60 one-dose screen, 48 h (100 = growth as untreated, 0 = no growth, -100 = all killed)
Details in all cases: 10 µM unless noted
NCI-H23 lung = tested on: NCI-H23 lung
NCI-H226 lung = tested on: NCI-H226 lung
NCI-H322M lung = tested on: NCI-H322M lung
HOP-62 NSCLC = tested on: HOP-62 NSCLC
NCI-H460 lung = tested on: NCI-H460 lung
HOP-92 NSCLC = tested on: HOP-92 NSCLC
NCI-H522 lung = tested on: NCI-H522 lung
A549/ATCC NSCLC = tested on: A549/ATCC NSCLC
786-0 renal = tested on: 786-0 renal
DU-145 prostate = tested on: DU-145 prostate
K-562 leukemia = tested on: K-562 leukemia
MALME-3M melanoma = tested on: MALME-3M melanoma
MDA-MB-231 breast = tested on: MDA-MB-231 breast
RXF 393 renal = tested on: RXF 393 renal
SF-268 CNS = tested on: SF-268 CNS
SF-295 CNS = tested on: SF-295 CNS
SF-539 CNS = tested on: SF-539 CNS
UACC-257 melanoma = tested on: UACC-257 melanoma
M14 melanoma = tested on: M14 melanoma
COLO 205 colon = tested on: COLO 205 colon

Structure (SMILES)	growth (NCI-H23 lung)	growth (NCI-H226 lung)	growth (NCI-H322M lung)	growth (HOP-62 NSCLC)	growth (NCI-H460 lung)	growth (HOP-92 NSCLC)	growth (NCI-H522 lung)	growth (A549/ATCC NSCLC)	growth (786-0 renal)	growth (DU-145 prostate)	growth (K-562 leukemia)	growth (MALME-3M melanoma)	growth (MDA-MB-231 breast)	growth (RXF 393 renal)	growth (SF-268 CNS)	growth (SF-295 CNS)	growth (SF-539 CNS)	growth (UACC-257 melanoma)	growth (M14 melanoma)	growth (COLO 205 colon)
COc1cc(-c2cc(-c3cccs3)c(C#N)c(N3CCOCC3)n2)cc(OC)c1OC	101%	111%	100%	134%	11.1%	101%	80.3%	83.6%	37.7%	98.7%	10.9%	116%	65.4%	40.6%	113%	62%	58.9%	20.7%	44.6%	
CN(C)c1ccc(/C=C/C(=O)c2ccc(-n3cc(CN4CCN(c5cc6c(cc5F)c(=O)c(C(=O)O)cn6C5CC5)CC4)nn3)cc2)cc1	80.3%	81.7%	77.5%	67.3%	32.5%	50.3%	48.5%	82.2%	33.2%	51.7%	21.9%	89.2%	65.3%	45%	35.7%	81.2%	27.9%	88.3%	60.9%	
COC(C(=O)[C@@H](O)[C@@H](C)O)[C@@H]1Cc2cc3cc(O[C@H]4C[C@@H](O[C@H]5C[C@@H](O)[C@H](O)C(C)O5)[C@H](O)C(C)O4)cc(O)c3c(O)c2C(=O)[C@H]1O[C@H]1C[C@@H](O[C@H]2C[C@@H](O[C@H]3C[C@@H](OC)[C@H](O)C(C)O3)[C@@H](O)C(C)O2)[C@H](O)C(C)O1 (some centres not stated)	47.4%	38.8%	50.2%	18.8%	18.7%	64.2%	15.5%	19.2%	50.7%	53.5%	38.6%	25.8%	43.2%	27.6%	49.9%	30.7%	38.1%	19.9%	57.2%	
CS(=O)(=O)c1cccc(-c2c(-c3cccc(OS(N)(=O)=O)c3)nc3sccn23)c1	108%	92.5%	98.2%	93.8%	105%	77.8%	96.9%	106%	101%	113%	100%	102%	93%	107%	101%	98.3%	93.5%	106%	105%	117%
Cc1ccc2c(n1)C(=O)c1[nH]c3ccccc3c1C2=O	-33.8% (active)	55.7%	31.8%	39.5%	-50.6% (active)	78%	59.7%	-14.4% (active)	78.1%	-86.1% (active)	44.9%	-80.4% (active)	32.1%	62.7%	66.3%	0.15% (active)	43%	13.7%	-39.9% (active)	
O=C(Cn1c(=O)sc2ccccc21)NNS(=O)(=O)c1ccccc1[N+](=O)[O-]	98.6%	101%	104%	108%	108%	104%	88.5%	103%	104%	105%	98.9%	99.9%	104%	119%	97%	103%	99%	99.7%	99.4%	110%
C=C1C(=O)O[C@H]2[C@H]1CC/C(COC(=O)NCc1cc[nH]c1)=C\CC[C@@]1(C)O[C@@H]21	85.8%	68.5%	89.5%	87.3%	68.5%	37.2%	-8.14% (active)	86.7%	49.5%	12.4%	16.6%	84.2%	35.4%	31.1%	64.9%	83.5%	50.8%	59.1%	32.7%	31.2%
O=S(=O)(NCCNc1nccc(-c2c(-c3cccc(F)c3)nc3occn23)n1)c1ccc(Br)cc1	87.9%	75.5%	82.1%	90.1%	68.5%	74.7%	81.8%	53.9%	76.3%	90.4%	69.1%	76.9%	82.3%	68.3%	90.7%	99.4%	92%	98.4%	79.8%	
COC(=O)c1c2c(c(C)[n+]([O-])c1C)C(=O)C=C(NCc1ccc(OC)cc1)C2=O	-38.8% (active)	-8.68% (active)	-6.26% (active)	3.79% (active)	-3.91% (active)	-35.3% (active)	-19.5% (active)	-18.4% (active)	3.11% (active)	-83.7% (active)	0.821% (active)	-97.4% (active)	-6.3% (active)	-32.7% (active)	-22.4% (active)	-62.5% (active)	-80.7% (active)	-77% (active)	-84.6% (active)	-54% (active)
Cc1nnc(NC(=O)c2nc(S(=O)(=O)Cc3ccc(F)cc3)ncc2Cl)s1	90.5%	98.7%	93.8%	86.1%	105%	-85.7% (active)	-67.3% (active)	79.3%	48.3%	88.2%	-23.8% (active)	-12.9% (active)	66%	87.3%	90.5%	99.5%	83.8%	40.6%	83.8%	-18.8% (active)
Fc1ccc2[nH]cc(-c3nonc3-c3c[nH]c4ccc(Br)cc34)c2c1	24.4%	53.6%	35.9%	9.17% (active)	1.22% (active)	22.4%	-12.1% (active)	19.5%	23.5%	42%	4.21% (active)	21.2%	-20.2% (active)	77.3%	38.2%	9.73% (active)	16.7%	42.7%	-5.26% (active)	-45.5% (active)
Oc1c(Cl)cc(Cl)c2ccc(Cn3cc(-c4ccc(C(F)(F)F)cc4)nn3)nc12	83%	84.2%	96%	99.5%	98.8%	40.5%	-30.1% (active)	96.1%	95.1%	48.9%	4.56% (active)	45.5%	86.7%	5.98% (active)	83.9%	104%	69.4%	58.1%	55.5%	83%
COC(=O)[C@H]1CCCN1C[C@@H](O)CN1C(=O)/C(=C\c2cc(OC)c(OC)c(OC)c2)c2ccccc21	106%	96.6%	106%	108%	94.9%	105%	97.8%	90.3%	101%	99.6%	81.4%	100%	102%	114%	99.8%	105%	111%	90.6%	97.3%	
O=C(/C=C/c1ccc(Cl)cc1)c1cccc(Nc2nc(Nc3ccccc3)nc(Nc3ccccc3)n2)c1	85.8%	96.9%	94.6%	85.2%	103%	24.1%	89.3%	81.8%	86.4%	121%	71.4%	95.6%	80.7%	-30.3% (active)	113%	62.2%	116%	103%	94.2%	
Oc1c(Cl)cc(Cl)c2ccc(Cn3cc(-c4cc(C(F)(F)F)cc(C(F)(F)F)c4)nn3)nc12	77.3%	82.1%	103%	101%	101%	24.8%	-39.4% (active)	95.5%	97.3%	21.9%	6.87% (active)	-13.2% (active)	87%	-12.8% (active)	77.2%	106%	43.3%	49.9%	47.8%	66.4%
COc1ccc2[nH]cc(-c3nc(-c4c[nH]c5ccncc45)cs3)c2c1	76.6%	93.3%	67.6%	27.6%	-20.7% (active)	62.5%	-18.8% (active)	24%	-86% (active)	32.9%	-37.9% (active)	-77.5% (active)	-35% (active)	-0.983% (active)	65.3%	-57.1% (active)	-83.4% (active)	82%	-74% (active)	
